HPGD inh: blocks human HPGD enzyme activity | purified HPGD, NADH fluorescence kinetic, PGE2 substrate | Potency, µM, for the others: at the highest dose activity change, negative = inhibition, most hits filed as inhibitors | AID 894 | 4.3% of 150,000 active | P15428; active means well fitted inhibition curve with a large enough effect, not every such curve was filed as active; inconclusive means small, poorly fitted or top-dose-only effect, or another doubt; inactive means no such curve, though single readings can be large or run the other way
Target sequence (P15428 whole entry, looked up): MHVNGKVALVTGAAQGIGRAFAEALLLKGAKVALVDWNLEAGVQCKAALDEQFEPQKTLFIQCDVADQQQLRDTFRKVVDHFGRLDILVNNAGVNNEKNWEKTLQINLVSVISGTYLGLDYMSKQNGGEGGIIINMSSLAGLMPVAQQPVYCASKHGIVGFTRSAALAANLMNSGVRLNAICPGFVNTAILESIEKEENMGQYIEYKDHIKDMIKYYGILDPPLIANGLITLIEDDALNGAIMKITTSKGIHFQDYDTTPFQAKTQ
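20 nM HPGD preincubated 15 min at room temperature with compound in 50 mM Tris-HCl pH 8, 0.01% Tween 20. Started with 1 mM NAD+ and 30 uM prostaglandin E2; NADH fluorescence (360/450 nm) read 5 times over 30-s intervals, last minus first.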
ALDH1A1 block: blocks purified human ALDH1A1 activity. P00352. Potency, µM (highest dose often 75.3 µM), for the others: at the highest dose activity, negative = inhibition, actives largely listed as inhibitors. AID 1030. Purified ALDH1A1, NADH fluorescence, propionaldehyde substrate. 7.3% of 220,000 active; active means well fitted inhibition curve with a large enough effect, not every such curve was filed as active; inconclusive means small, poorly fitted or top-dose-only effect, or another doubt; inactive means no such curve, though single readings can be large or run the other way;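 further: plate controls were no enzyme wells and a reference inhibitor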
Tau ThT inhib: tau fibrillization inhibition (ThT binding); Potency, µM (highest dose often 57.4 µM), inactives show at the highest dose activity, negative = inhibition, most hits filed as inhibitors; recombinant tau K18 P301L, heparin-induced fibrillization, ThT fluorescence; 2.1% of 270,000 active; P10636; further: nearly all actives have a fitted effect of over 55% in size
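ThT emission at 510 nm, taken 1 hr after adding 30 uM dye, quantifies aggregates formed when 20 uM heparin acts on human tau K18 P301L for 6 hr at 37 C.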
Tau fluor cs: counter-screen for tau fibril formation inhibitors. tau K18 P301L Alexa594 fluorescence, heparin fibrillization. Potency, µM (highest dose often 57.7 µM), for inactives: at the highest dose activity change, negative = decrease. 0.93% of 280,000 active; further: nearly all actives have a fitted effect of over 55% in size
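Human tau K18 P301L (15 uM unlabeled, 0.24 uM Alexa 594-labeled) in 100 mM sodium acetate pH 7 with 20 uM heparin, 6 hr at 37 C. ThT 30 uM added, 1 hr ambient; Alexa 594 FP and total fluorescence read at 555/632 nm.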
Tau fibril FP: blocks human tau fibril formation measured by polarization; K18 P301L tau heparin fibrillization, Alexa594 FP, 6 h; Potency, µM (highest dose often 57.7 µM), for inactives: at the highest dose activity, negative = inhibition, most hits filed as inhibitors; 0.39% of 280,000 active; AID 1468; further: nearly all actives have a fitted effect of over 55% in size
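Human K18 P301L fragment (15 uM unlabeled plus 0.24 uM Alexa 594-labeled) in 100 mM sodium acetate pH 7 with compound, aggregation induced by 20 uM heparin for 6 hr at 37 C. ThT (30 uM) added for 1 hr, then Alexa 594 FP read.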
KDM4E inh: blocks human JMJD2E demethylase activity; Potency, µM (top dose mostly 57.1 µM), for inactives: at the top dose activity change, negative = inhibition, actives largely listed as inhibitors; 1.6% of 230,000 active; JMJD2E catalytic domain, FDH-coupled NADH fluorescence (FDH is formaldehyde dehydrogenase); AID 2147; B2RXH2; active means well fitted inhibition curve with a large enough effect, not every such curve was filed as active; inconclusive means small, poorly fitted or top-dose-only effect, or another doubt; inactive means no such curve, though single readings can be large or run the other way;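 further: 0% = wells with enzyme and -100% = buffer wells without enzyme; nearly all actives have a fitted effect of over 50% in size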
Target sequence (B2RXH2 1-337 limits assumed): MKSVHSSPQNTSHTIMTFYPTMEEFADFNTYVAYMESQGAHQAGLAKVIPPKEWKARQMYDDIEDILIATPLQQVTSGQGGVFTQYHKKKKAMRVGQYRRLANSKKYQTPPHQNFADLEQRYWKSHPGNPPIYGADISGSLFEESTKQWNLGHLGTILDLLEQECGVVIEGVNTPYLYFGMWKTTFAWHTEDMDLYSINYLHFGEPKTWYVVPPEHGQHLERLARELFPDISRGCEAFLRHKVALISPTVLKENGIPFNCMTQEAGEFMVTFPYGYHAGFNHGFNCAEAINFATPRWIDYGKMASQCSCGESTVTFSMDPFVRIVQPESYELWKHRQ
* = called active by the depositor; ? = inconclusive; nt = not tested or not shown; [ ] = another dose, or the depositor's remark. Most compounds without a hit are left out; they make up all but 9.9% or so of the library. Unless noted, the call rests on the fitted dose curve; in most records, active means well fitted curve in the direction sought with a large enough effect; inconclusive means small, poorly fitted or top-dose-only effect, or another doubt; inactive means no such curve, though single readings can be large; an effect the other way counts as inactive or inconclusive. Unless noted, on the % scale 0 is the no-effect control and ±100 the full control effect; potency means the concentration at half of the fitted maximal effect.

SMILES	HPGD inh	ALDH1A1 block	Tau ThT inhib	Tau fluor cs	Tau fibril FP	KDM4E inh
CCCCn1c2ccc(F)cc2c2nnc(NN)nc21	nt	2.2µM*	?	-12%	-3%	-7%
CSc1ccccc1C(=O)NCCSC(C)(C)C	25µM*	1%	-2%	7%	3%	9%
C/C(=N\NC(=O)c1cc2ccccc2cc1O)c1ccc2c(c1)OCO2	-27%	1%	7.1µM*	?	1%	-28%
COc1ccc(C(=O)N2C(=S)NC(=O)/C2=C\c2ccc(C)cc2)cc1	28µM*	?	?	?	1%	0%
O=C1/C(=C/c2cccc([N+](=O)[O-])c2)CCc2ccccc21	?	?	25µM*	?	-3%	-2%
COc1ccc(N2CCn3c2nc2c3c(=O)n(CCCc3ccccc3)c(=O)n2C)c(OC)c1	-29%	20µM*	?	-24%	13%	-6%
N#Cc1ncc(-c2ccc3c(c2)OCCOCCOCCOCCO3)nc1C#N	-3%	-3%	20µM*	-21%	?	-2%
O=[N+]([O-])c1ccc(-c2cnc(SC(c3ccccc3)c3ccccc3)[nH]2)cc1	?	?	?	4µM*[quencher]	?	-4%
O=C(NNC(=O)c1sc2cccc(Cl)c2c1Cl)NC1CCCCC1	-9%	3.5µM*	12%	-12%	-14%	-17%
Cc1[nH]n(-c2ncc(-c3ccccc3)s2)c(=O)c1C(c1ccc(Cl)cc1)C(C#N)C#N (stereo not given)	25µM*	28µM*	14µM*	?	?	-29%
CC(C)c1[nH]nc2c1C(c1cccc(OC(=O)N3CCOCC3)c1)C(C#N)=C(N)O2 (stereo not given)	-14%	22µM*	-14%	-5%	-3%	-26%
O=C(Nc1cccc(Cl)c1)Nc1cc(S(=O)(=O)N2CCCCC2)ccc1Cl	nt	2%	15%	?	11µM*	-4%
CC(=O)Nc1ccc(-c2csc(NC(C)c3ccccc3)n2)cc1 (stereo not given)	nt	18µM*	?	?	11%	-6%
O=C(NN=C1c2ccccc2-c2ccccc21)c1ccccc1Br	-16%	-25%	7%	4%	-1%	-3%
Cc1ccc(NC(=O)CCCCCNS(=O)(=O)c2ccc(C)cc2)cc1	-2%	?	-8%	-10%	-3%	6%
Cc1cc(C)cc(NC(=O)C(=O)NCC(c2cccnc2)N2CCc3ccccc3C2)c1 (stereo not given)	nt	nt	-7%	-3%	-2%	nt
CCOC(=O)c1c(Oc2ccc(C(C)=O)cc2)nnc(-c2ccccc2)c1-c1ccccc1	nt	nt	-9%	-18%	7%	nt
CCCc1cc(=O)n2[nH]c(NCc3ccccc3OC)nc2n1	nt	nt	-12%	-14%	-2%	nt
COCCNC(=O)c1ccc(-c2nc(CN3CCc4ccccc43)c(C)o2)cc1	nt	nt	-7%	-17%	8%	nt
Cc1cc(C)n2nc(SCC3COc4ccccc4O3)nc2n1 (stereo not given)	7.1µM*	-4%	-8%	-17%	0%	5%
CCN(CC)S(=O)(=O)c1ccc(C(=O)NCC(c2ccc(OC)cc2)N2CCOCC2)cc1 (stereo not given)	nt	0.71µM*	0%	3%	-4%	3%
CC(=O)Nc1ccc(-c2csc(Nc3ncccn3)n2)cc1	nt	6%	-17%	-26%	5%	4%
CC1S/C(=N/N=C/c2cccc([N+](=O)[O-])c2)NC1=O (stereo not given)	nt	nt	-13%	-24%	7%	?
O=C(CN1CCOCC1)NN1CC(=O)N(c2ccc(Cl)cc2)CC1=O	nt	nt	1%	2%	3%	2%
On1onc2c3cc(-c4ccccc4)nc3ccc21	-13%	18µM*	4µM*	13µM*[quencher]	?	3%
SMILES	HPGD inh	ALDH1A1 block	Tau ThT inhib	Tau fluor cs	Tau fibril FP	KDM4E inh
CC(=O)Nc1ccc(N2C(=O)CC(N3CCSCC3)C2=O)cc1 (stereo not given)	nt	?	9%	15%	6%	-25%
Cc1cccc(Cc2c(C)nc3nc(SCC(=O)NC4CCCCC4)nn3c2C)c1	nt	nt	-8%	-2%	1%	nt
COc1cccc(C2C([N+](=O)[O-])=C(N)Oc3cc(C)oc(=O)c32)c1 (stereo not given)	nt	nt	1%	2%	3%	-9%
CC(C)(C)c1ccc(NC(=O)N2CCCN(c3ccc([N+](=O)[O-])cn3)CC2)cc1	nt	16µM*	0%	-6%	-14%	-13%
CCOC(=O)c1c(C)oc2ncnc(Nc3ccc(OCC)cc3)c12	nt	nt	-10%	-7%	-1%	nt
COC(=O)c1sc(=S)n(Cc2ccccc2)c1C	nt	8.9µM*	1%	-2%	0%	10%
O=C(CCCCCN1C(=O)c2ccccc2C1=O)NC1CCCC1	4.5µM*	?	0%	1%	-1%	-5%
CCCCN=C1NN=C(c2ccc3c(c2)OCCO3)CS1	nt	10µM*	?	-14%	7%	?
CCOC(=O)CCN1C(=O)[C@H]2[C@@H]3[C@H](O)[C@H](O)CC(=O)[C@H]3CC[C@H]2C1=O	nt	-3%[13.5 µM]	1%[11.5 µM]	1%[11.6 µM]	-2%[11.6 µM]	nt
Cc1c(C(=O)NCc2ccccc2Cl)sc2nc3n(c(=O)c12)CCCC3	nt	nt	?	-26%	2%	nt
S=C(NCCOCCOCCNC(=S)Nc1ccccc1)Nc1ccccc1	nt	13µM*	6%	-15%	-7%	-30%
CC(=O)N1CC2(CC2)CC1c1ccccc1 (stereo not given)	-7%	7%	-3%	1%	8%	9%
C=CCc1cccc2cc(C(=O)Nc3ccc(F)cc3)c(=O)oc12	-12%	13%	-10%	-12%	-2%	6%
COCCNC(=O)CSc1nc2cc3c(cc2c(=O)n1Cc1ccco1)OCO3	-6%	13µM*	-14%	-10%	-4%	3%
CCCCCCCCCCCCCCCC(=O)N[C@H](CN1CCOCC1)[C@H](O)c1ccccc1	-28%	-6%	-1%	3%	3%	0%
COC(=O)c1cccc(-n2c(C)cc(C=O)c2C)c1	-13%	7.9µM*	5%	-8%	-6%	-3%
Cc1ccc(Nc2nnc(SCC(=O)NCCN3C(=O)CSC3=O)s2)cc1C	nt	18µM*	?	-26%	7%	-5%
CCCCc1ccc(NC(=O)CC(C)(C)C)cc1	14µM*	10%	9%	9%	2%	-2%
COc1ccc(N(CN2C(=O)c3ccccc3C2=O)C(=O)C(C)C)cc1	-7%	11µM*	-13%	-3%	-7%	7%
O=[N+]([O-])c1cccc(-c2nc(-c3cccs3)c(-c3cccs3)[nH]2)c1	-19%	?	?	11µM*[quencher]	6%	-9%
Cc1cc(Br)ccc1OCC(=O)N1CCCCCC1	40µM*	?	-2%	-4%	5%	-4%

High-throughput results as filed in PubChem BioAssay.
